According to PubChem BioAssay AID2551 (National Center for Advancing Translational Sciences (NCATS), 2010):
Screen size: about 310,000 compounds; about 17,000 (5.5%) were called active. Inconclusive results (about 11%) are left out. Only a selection was taken, and actives are over-represented in it overall. Values without a mark were called inactive. Calls come from the whole dose curve; as a rule, active = well fitted inhibition curve with a large enough effect; inconclusive = small, poorly fitted or top-dose-only effect, or effect the other way; inactive = no such curve, though single readings can be large or run the other way.

target: Nuclear receptor ROR-gamma (Mus musculus) (UniProt P51450); test: qHTS for inhibitors of ROR gamma transcriptional activity; details: Drosophila S2 Gal4-RORgamma UAS-luciferase reporter, 20 h; series mostly up to 53.6 µM; activity change, negative = inhibition: at the top concentration; note: nearly all actives have a fitted effect of over 60% in size
Sequence (P51450 whole entry, looked up, the tested form may be a part): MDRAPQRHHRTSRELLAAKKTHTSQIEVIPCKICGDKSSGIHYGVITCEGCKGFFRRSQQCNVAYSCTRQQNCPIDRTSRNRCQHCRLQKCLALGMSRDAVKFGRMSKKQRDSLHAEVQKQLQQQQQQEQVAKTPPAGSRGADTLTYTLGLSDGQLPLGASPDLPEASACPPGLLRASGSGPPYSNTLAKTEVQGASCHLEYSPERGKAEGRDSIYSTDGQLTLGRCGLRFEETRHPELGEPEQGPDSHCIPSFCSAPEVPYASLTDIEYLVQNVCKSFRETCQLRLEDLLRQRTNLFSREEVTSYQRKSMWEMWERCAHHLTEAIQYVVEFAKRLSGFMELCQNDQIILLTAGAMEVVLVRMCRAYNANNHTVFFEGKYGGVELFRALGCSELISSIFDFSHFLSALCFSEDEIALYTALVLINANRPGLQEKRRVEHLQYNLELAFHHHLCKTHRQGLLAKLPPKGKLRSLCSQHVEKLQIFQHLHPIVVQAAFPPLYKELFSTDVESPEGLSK
Method in brief: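 Drosophila Schneider cells stably carrying a metallothionein-driven Gal4 DBD–ROR gamma fusion and a UAS-Photinus luciferase reporter were exposed to compound for 1 hr, then induced with copper sulfate (700 uM final) for 20 hr at ambient temperature before luminescence reading.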
% is set by controls: 0 for no effect and ±100 for the full control effect; potency is the fitted concentration of half-maximal effect.

Row | Compound | activity change, negative = inhibition | Potency
1 | NS(=O)(=O)c1ccccc1NC(=O)c1c(O)c2ccccc2[nH]c1=O | -12% | –
2 | CC1CC(C)CN(CCCNC(=O)Cn2ncc3c([nH]c4ccccc43)c2=O)C1 (stereo not given) | -11.2% | –
3 | CC(NS(=O)(=O)c1ccccc1)c1n[nH]c(=S)n1-c1ccccc1 (stereo not given) | -25.6% | –
4 | O=C(NCc1cccnc1)C12CC3CC(CC(C3)C1)C2 | 0.141% | –
5 | Cc1ccc(N(C(=O)CNC(=O)c2ccco2)C(C(=O)NC2CCCC2)c2ccncc2)cc1 (stereo not given) | 1.7% | –
6 | COc1ccc2[nH]c(C(=O)N3CCN(C)CC3)c(C)c2c1 | 11.6% | –
7 | COc1ccc(C(=O)NC2CCN(C(=S)Nc3ccccc3)CC2)cc1 | -22.9% | –
8 | COc1ccccc1NC(=O)/C=C/C(N)=O | – | 4.47 µM (active)
9 | CN(CCOc1ccccc1)Cc1nc2cc(Cl)ccc2c(=O)[nH]1 | – | 4.47 µM (active)
10 | O=C1c2ccccc2NC(c2ccccc2O)N1NS(=O)(=O)c1ccccc1 (stereo not given) | -4.74% | –
11 | COc1ccc(-c2cc(=O)oc3cc(OCC(=O)N(C)C4CCS(=O)(=O)C4)ccc23)cc1 (stereo not given) | 1.21% | –
12 | Cc1nc2ccccc2c(=O)n1Cc1ccc([N+](=O)[O-])cc1 | -3.36% | –
13 | Cc1nnc(SCC(=O)N2CCN(c3ccccc3)CC2)n1-c1ccccc1 | 18.7% | –
14 | Oc1c(CN2CCN(c3ccc(F)cc3)CC2)cc(Cl)c2cccnc12 | – | 0.562 µM (active)
15 | CCCCC(CC)CNCc1cccn1CCN1CCOCC1 (stereo not given) | -0.924% | –
16 | O=C(Cn1nnc(-c2ccccc2)n1)NCc1ccc2c(c1)OCO2 | -22% | –
17 | Cc1ccc(OCC(=O)NC(C)c2ccccc2)cc1C (stereo not given) | 27% | –
18 | Cc1nc(-c2ccccc2)sc1-c1nc(-c2ccccc2)ncc1S(=O)(=O)c1ccccc1 | -39.3% | –
19 | COC(=O)c1c(NC(=O)C(=O)N2CCCCC2)sc2c1CC(C)(C)OC2 | -35.1% | –
20 | CCCCCCC(O)(CCN1CCCCC1)c1ccccc1 (stereo not given) | -0.158% | –
21 | CC(C)[C@H](NC(=O)N1c2ccccc2NC(=O)[C@@H]1C(C)C)C(=O)N[C@H](C(=O)O)c1ccccc1 | -2.3% | –
22 | O=C(/C=C/c1ccc(Cl)cc1)NCCCn1ccnc1 | -4.51% | –
23 | CCOc1ccc(-n2c(SCC(N)=O)nnc2-c2ccco2)cc1 | 29.1% | –
24 | O=C(CCNS(=O)(=O)c1cccs1)N1CCN(c2ccc(F)cc2)CC1 | 1.55% | –

Row | Compound | activity change, negative = inhibition | Potency
25 | COc1ccnc2c1c(=O)n(Cc1cccc(F)c1)c(=O)n2C | -8.83% | –
26 | CC(C)C[C@@H](COc1ccccc1)N1CCN(CC(C)C)CCC1=O | 5.12% | –
27 | Cc1cccc(NC(=O)c2nc(S(=O)(=O)Cc3ccccc3)ncc2Cl)c1 | – | 7.08 µM (active)
28 | COc1ccc(C(=O)C2CCCN(C(=O)c3cc(C)on3)C2)cc1F (stereo not given) | 11% | –
29 | Cc1ccc(C(=O)OCC(=O)NC(=O)Cc2ccccc2)c(O)c1 | -14.9% | –
30 | CCc1ccc(/C=N/NC(=O)c2ccc(OC3CCCC3)cc2)s1 | – | 11.2 µM (active)
31 | O=C(N/N=C1\CCSC1)c1cc(Cl)ccc1O | – | 11.2 µM (active)
32 | CCCC(=O)N1CCN(c2nnc(-c3ccc(C)cc3)c3ccccc23)CC1 | -3% | –
33 | S=C(NCCC1=CCCCC1)Nc1ccccc1 | – | 1.78 µM (active)
34 | Cc1c(Br)c([N+](=O)[O-])nn1C(C)C(=O)Nc1nccs1 (stereo not given) | – | 20 µM (active)
35 | COc1ccccc1-c1nnc(SCC(=O)Nc2cc(C)on2)o1 | -33% | –
36 | CCc1ccc(CN(C)Cc2nc(Cc3ccccc3)no2)nc1 | – | 11.2 µM (active)
37 | COc1ccc(C(CNC(=O)COc2ccccc2OC)N2CCCCC2)cc1 (stereo not given) | -9.48% | –
38 | CN(C)/N=C/c1cn(-c2ccccc2)nc1-c1cccnc1 | 10.6% | –
39 | CC(C)(C)c1ccc(C(CC(=O)O)NS(=O)(=O)Cc2ccccc2)cc1 (stereo not given) | 14.4% | –
40 | O=C(Nc1cnccn1)c1cccnc1 | 13.5% | –
41 | Cc1ccc(OCC(=O)c2cc(C)n(Cc3ccco3)c2C)c([N+](=O)[O-])n1 | -33.6% | –
42 | Cc1ccc(NC2=C(Cl)C(=O)OC2OC(=O)c2ccccc2C)cc1 (stereo not given) | 40.2% | –
43 | O=C1N/C(=C/c2cccn2-c2ccccc2)C(=O)N1c1cccc(Cl)c1 | -33% | –
44 | O=C(Nc1cccc([N+](=O)[O-])c1)N1CCc2ccccc2C1 | 42.6% | –
45 | Cc1sc2nc(SCCO)n(-c3ccccc3)c(=O)c2c1C | 16.7% | –
46 | Cn1c(=O)c2c(nc(NCCNC(=O)c3ccco3)n2Cc2ccccc2F)n(C)c1=O | 16.6% | –
47 | CC(C)(C)C1CCC(=NNC(=O)c2cc(-c3ccccc3)n[nH]2)CC1 (stereo not given) | – | 11.2 µM (active)
48 | O=C(NCCc1c[nH]c2ccccc12)C(=O)NCC1CCCO1 (stereo not given) | 27.4% | –

Row | Compound | activity change, negative = inhibition | Potency
49 | CC(Oc1ccc(Cl)cc1Cl)C(=O)/C=C/N(C)C (stereo not given) | -4.84% | –
50 | COc1cccc(C(=O)Nc2nnc(S(=O)(=O)N3CCOCC3)s2)c1 | 9.48% | –
51 | CC(C)C(=O)Nc1cccc(NC(=S)NC(=O)C(c2ccccc2)c2ccccc2)c1 | – | 7.08 µM (active)
52 | CCN(CC)S(=O)(=O)c1ccc(N2CCN(C)CC2)c(NC(=O)Nc2ccccc2F)c1 | -26.7% | –
53 | COC(=O)c1ccc(NC(=O)CSc2nc(N)c(NC(=O)c3ccc(Br)o3)c(=O)[nH]2)cc1 | 5.56% | –
54 | COc1ccccc1C(=O)NC(=S)Nc1ccccc1N1CCCCC1 | – | 3.98 µM (active)
55 | O=C(NCCc1c[nH]c2ccccc12)C1CCN(Cc2ccc(Br)cc2)CC1 | 65.5% | –
56 | CCn1c(C)cc(=O)cc1-c1ccc(Cl)cc1 | 0.704% | –
57 | CC1CC(C)CN(C(=O)C2CC(=O)N(c3ccc(F)cc3)C2)C1 (stereo not given) | -8.45% | –
58 | C/C(=N\Nc1nc(N2CCOCC2)nc(N2CCOCC2)n1)c1ccc([N+](=O)[O-])cc1 | -4.91% | –
59 | C=CCn1c(SCC(=O)CC(=O)OCC)nc2cc(C(=O)N3CCC(C(N)=O)CC3)ccc2c1=O | 15% | –
60 | O=C(/C=C/c1ccc(Cl)c([N+](=O)[O-])c1)c1cccnc1 | -10.5% | –
61 | CCc1ccccc1NC(=O)c1ccc2snnc2c1 | -1.7% | –
62 | COc1cccc(-n2c(=S)[nH]c3c(oc4ccccc43)c2=O)c1 | – | 7.08 µM (active)
63 | Cc1ccc(-c2cc(C(F)(F)F)n3ncc(C(=O)N4CCCCC4c4cccnc4)c3n2)cc1 (stereo not given) | 12% | –
64 | COc1ccc(Cl)cc1C(=O)NNC(=S)NC1CCCC1 | – | 11.2 µM (active)
65 | CC(=O)OCC(=O)[C@@]1(O)CC[C@@H]2[C@H]3CCC4=CC(=O)C=C[C@]4(C)[C@]3(F)[C@@H](O)C[C@@]21C | -4.5% [at 2.98 µM] | –
66 | CS(=O)(=O)N(CC(=O)Nc1ccc(F)cc1)C1CCCCC1 | -10.2% | –
67 | COc1ccccc1N1CCN(S(=O)(=O)CCNC(=O)c2ccc(OC(C)C)cc2)CC1 | 38% | –
68 | CC(C)c1ccc(NC(=O)[C@@H](NC(=O)N2CC(=O)Nc3ccccc32)C(C)C)cc1 | 34% | –
69 | CC1CCCC(C)N1C(=O)CSc1nnnn1C1CCCC1 (stereo not given) | 5% | –
70 | Cc1cccc(NC(=S)NCc2ccc3[nH]c4c(c3c2)CCCC4)c1 | – | 1.58 µM (active)
